From PubChem BioAssay
Only some compounds are listed: those with a hit (about 1.2% of all), similar ones and a draw of the others.
KCNH2 WT inh – inhibitors of human wildtype KCNH2 potassium channel | Q12809 | U2OS, BacMam KCNH2, thallium flux FluxOr; active compounds read low | activity change, % at 1.84 µM | actives 0.37% (n = 340,000) | AID 720551;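 active = maximum activity change below -70%; inconclusive = maximum activity change between -70% and -50%; inactive = maximum activity change above -50%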
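U2OS cells transduced with wild-type KCNH2 virus are loaded with FluxOr dye for 45 min, and thallium flux is measured in kinetic reads before and after stimulation buffer. Rate constants are normalized to DMSO controls.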
KinaseGlo FLuc – counter-screen: inhibitors of Kinase-Glo firefly luciferase; AID 1379; Kinase-Glo luciferase, ATP luminescence, 8 min; Potency, µM (highest dose often 38.3 µM), actives largely listed as inhibitors; Q27757; actives 0.28% (n = 200,000); active = well fitted inhibition curve with a large enough effect; inconclusive = small, poorly fitted or top-dose-only effect; note: nearly all actives have a fitted effect of over 60% in size
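Compounds were added to a substrate mix at pH 7.2 (50 mM imidazole, 10 uM ATP, within the enzyme's linear range), followed by Kinase-Glo detection reagent; luminescence was measured after 8 minutes at ambient temperature.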
KCNH2 3.1 block – inhibitors of human KCNH2 3.1 potassium channel isoform; activity change, % (tested at about 1.8 µM); U2OS KCNH2 3.1, thallium flux FluxOr; active compounds read low; actives 0.95% (n = 340,000);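 active = maximum activity change below -70%; inconclusive = maximum activity change from -70% to -50%; inactive = maximum activity change above -50%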;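 note: thallium influx rate constant from kinetic fluorescence after stimulation buffer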
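Thallium flux read-out: FluxOr dye with Red40 quencher in HBSS/HEPES, 45 min at RT. Rate constants from kinetic reads were normalized to positive and negative DMSO controls. Cells: U2OS virally expressing the 3.1 isoform.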
A number is an active result; 0 = inactive; ? = inconclusive; - = no result shown; [ ] = remark or other dose.

SMILES | KCNH2 WT inh | KinaseGlo FLuc | KCNH2 3.1 block
O=C1CC(=C(c2ccccc2)c2ccccc2)C(=O)N1CCCCN1CCN(c2cccc(Cl)c2)CC1 | -75.4 | 0 | -74.1
Cn1c(SCC(=O)N2CCN(c3ccccc3)CC2)nnc1-c1ccco1 | -77 | 0 | 0
CC1CCc2sc(C(=O)NNC(=S)NC3CC3)cc2C1 (configuration not stated) | 0 | - | 0
OC(CNCCc1ccccc1)COc1ccc(OCC(O)CNCCc2ccccc2)cc1 (configuration not stated) | 0 | - | 0
C#CCN(C(=O)C1CCC(=O)N(CCc2cccc(F)c2)C1)C1CCCCC1 (configuration not stated) | 0 | - | 0
OCCC1CN(CC#Cc2ccccc2)CCN1C1CCCC1 (configuration not stated) | 0 | 0 | 0
CCOc1cccc(CN2CCCC(N3CCN(c4cccc(Cl)c4)CC3)C2)c1O (configuration not stated) | 0 | - | -82
CCCCCCCNC(=O)C1(CC2CC(c3ccccc3)=NO2)CCN(C(=O)c2ccccc2)CC1 (configuration not stated) | 0 | - | 0
O=C(NCCCN1CCOCC1)c1ccccc1N1C(=O)[C@@H]2Cc3c([nH]c4ccccc34)C(c3cccc(Cl)c3)N2C1=O (some centres not stated) | ? | - | -77
N#C/C(=C\c1ccccc1Br)C(=O)NC1CC1 | 0 | - | -195
CCOc1ccc2nc(N(CCN(C)C)C(=O)c3cc4ccccc4cc3OC)sc2c1 | ? | - | 0
CCOC(=O)NC(=O)CSc1nnc(C)s1 | 0 | 0 | -79.2
C[C@@H]1CN([C@@H](C)CO)C(=O)CCCn2nncc2CO[C@H]1CN(C)C | 0 | - | 0
C=CCN1C(=O)c2ccc(C(=O)N(CC(C)C)c3c(N)n(CCCC)c(=O)[nH]c3=O)cc2C1=O | 0 | - | -147
CCOc1ccc(CN2CCN(Cc3cnc(-c4ccccc4)s3)CC2CCO)cc1 (configuration not stated) | -96 | 0 | -97
COc1ccc(N2CCN(C(CNC(=O)COc3ccccc3)c3ccco3)CC2)cc1 (configuration not stated) | 0 | - | 0
CCN(CC)S(=O)(=O)c1ccc(S(=O)(=O)N2CCCC2)cc1 | 0 | 0 | 0
Cc1nnc(N2CCCC(C(=O)NCc3ccc(OC(C)C)cc3)C2)c2nn(-c3ccccc3)c(C)c12 (configuration not stated) | 0 | - | -81.6
OCCC1CN(Cc2cccn2-c2nccs2)CCN1Cc1ccc(F)c(F)c1 (configuration not stated) | 0 | - | -85
O=C(O)c1ccc(C[n+]2c(-c3ccccc3)csc2Nc2ccccc2)cc1 | 0 | 0 | 0
Cc1c(C(=O)NC2CCC(C)CC2)oc2ccccc12 (configuration not stated) | 0 | - | 0
Cc1ccc2nc(N/N=C\c3ccc([N+](=O)[O-])o3)nc(-c3ccccc3)c2c1 | 0 | 0 | -97
Cc1ccc2nc(-c3ccccc3)cn2c1 | 0 | 8.91µM | 0
COc1cc(/C=C/C(=O)NCc2cccnc2)cc(OC)c1OC | 0 | 0 | 0
CCOc1cc(CN2CCCC(CNC(=O)c3ccc(F)cc3)C2)ccc1OC (configuration not stated) | 0 | - | ?
SMILES | KCNH2 WT inh | KinaseGlo FLuc | KCNH2 3.1 block
Cc1ccsc1/C=N/NC(=O)c1sccc1C | 0 | ? | 0
NCCC(=O)N[C@H](Cc1cnc[nH]1)C(=O)O | - | 0 | -
CC(=O)N(C)c1ccc(OCC(O)Cn2c3ccc(Cl)cc3c3cc(Cl)ccc32)cc1 (configuration not stated) | -76 | 0 | 0
CCCCN(C)C1=CC2=CC(=C(C#N)C#N)CCC2CC1 (configuration not stated) | -87 | 0 | -102
CS(=O)(=O)c1ccc(C(=O)N2CCN(C(=O)c3ccco3)CC2)cc1 | 0 | - | 0
NC(=O)C1CCN(C(=O)N2c3ccccc3Sc3ccccc32)CC1 | 0 | 0 | 0
COc1cc(C(=O)Nc2nc3ccc4nc(C)sc4c3s2)cc(OC)c1OC | 0 | 0 | 0
CCOc1cccc(CN2CCCC(N3CCc4ccccc4C3)C2)c1O (configuration not stated) | 0 | - | 0
CN1CCC(N(C)C(=O)c2ccc(Cl)c(S(=O)(=O)N3CCOCC3)c2)CC1 | -194.2 | - | -149.5
CN(C(=O)c1cccc(NC(=O)Cc2ccc(NC(=O)C3CCCN(C(=O)C4CCCC4)C3)cc2)c1)C1CCCCC1 (configuration not stated) | 0 | - | 0
CCn1c(N2CCN(C(=O)/C=C/c3ccccc3)CC2)nc2ccccc21 | ? | 0 | -90.3
COc1cccc(CNC(=O)c2ccc(OCC(=O)N3CCOCC3)c(OC)c2)c1 | 0 | - | 0
O=[N+]([O-])c1cccc(/C=N/Nc2ccccn2)c1 | 0 | 0 | 0
CCOc1ccccc1NC(=O)C(c1ccccc1)N1CCN(CC(=O)N2CCCC2)CC1 (configuration not stated) | 0 | - | -72.1
CN1CCN(CCC(=O)N/N=C/c2ccccn2)CC1 | 0 | - | 0
Cc1cccc(C2=NN(c3ccccc3)[C@H](CO)[C@H]2C)c1 | - | 0 | -
CCCCn1c(N)c(N(CC(C)C)C(=O)c2ccncc2)c(=O)[nH]c1=O | 0 | - | 0
COc1ccc(CN2CCCC(C(=O)c3ccc(Cl)cc3)C2)cc1Cn1cccn1 (configuration not stated) | -106 | 0 | -96
O=C(OCC(=O)N1N=C(c2ccc(Cl)cc2)CC1c1ccco1)c1ccco1 (configuration not stated) | 0 | 0 | 0
O=C(NCCN1C(=O)S/C(=C\c2ccc(Cl)cc2Cl)C1=O)C1=COCCO1 | 0 | - | 0
COc1ccc(C(=O)Nc2ccc(N3CCN(Cc4ccccc4)CC3)cc2)cc1 | 0 | 0 | -85
O=C(NCC(=O)N(c1cccnc1)C(C(=O)NC1CCCC1)c1ccccc1)c1ccco1 (configuration not stated) | 0 | 0 | 0
Cn1nnnc1SCc1ccc(F)cc1 | 0 | 0 | 0
CCOc1cccc(CN2CCCC(C(=O)c3cc(Cl)ccc3OC)C2)c1O (configuration not stated) | -105 | - | -115
CCOC(=O)c1nn(-c2ccccc2)c2nnc(Cc3ccc(Cl)cc3)c(=O)n12 | 0 | 0 | 0
SMILES | KCNH2 WT inh | KinaseGlo FLuc | KCNH2 3.1 block
COC(=O)[C@H]1C[C@@H](c2ccccc2)[C@H](C)C1(C)C | 0 | - | 0
Cc1cc(Cl)ccc1NS(=O)(=O)c1c(C)[nH]c(=O)[nH]c1=O | 0 | - | 0
O=C(CN1CCN(Cc2ccccc2)CC1)N1CCN(c2ccccc2)CC1 | 0 | - | 0
O=C(C1CC(=O)N(c2ccccc2F)C1)N1CCOCC1 (configuration not stated) | 0 | - | 0
COCCN1C(=O)N[C@@H](c2cccc(C(F)(F)F)c2)[C@H](C(C)=O)[C@H]1C | 0 | 0[7.66 µM] | 0
Cc1cccc(C(=O)O)c1NC(=O)c1ccc(F)cc1 | -194 | 0 | 0
COc1ccc(C(C)=O)cc1CC(=O)Nc1cccc(S(=O)(=O)N2CCOCC2)c1 | 0 | - | 0
CCCn1c(=S)[nH]c2cc(C(=O)N3CCN(c4ccc(F)cc4)CC3)ccc2c1=O | 0 | - | 0
COc1ccc(-c2csc(Nc3ccccc3)[n+]2CC(O)c2ccc([N+](=O)[O-])cc2)cc1 (configuration not stated) | 0 | - | 0
Brc1ccc2c(c1)CN1CCCC1=N2 | 0 | - | 0
COc1ccc(CNC(=O)CSc2nnc(NC(=O)c3ccccc3F)s2)cc1 | 0 | - | 0
